# Pf growth 48h: inhibits P. falciparum growth in the first generation, 48 h. Potency, µM (highest dose often 28.7 µM), without a hit: at the highest dose activity change, negative = inhibition, actives largely listed as inhibitors. P. falciparum luciferase growth in erythrocytes, 48 h. AID 504832. actives 5.9% (n = 310,000); note: potency is the fitted concentration of half-maximal effect; % is set by controls: 0 for no effect and ±100 for the full control effect
#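 Luciferase-expressing parasites in RBCs, 2% Hct / 0.1% parasitemia final; RPMI 1640 + 0.5% Albumax; 37 C, 5% CO2, one generation; luminescence read-out, lower signal = inhibition.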
# NS1 inh: influenza NS1 inhibition; Potency, µM (doses to about 46.1 µM), inactives show at the top dose activity, positive = more growth; actives 0.4% (n = 270,000); AID 2326; calls by dose curve; note: potency is the fitted concentration of half-maximal effect; actives are rising curves; nearly all actives have a fitted effect of over 50% in size
#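 Compounds were scored for reversing the slow growth caused by influenza A NS1 in S. cerevisiae, measured by optical density at 600 nm. Assay medium contained 2% galactose at pH 6.0; NS1-free yeast of the same strain were the positive control.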
# CHX counter: affects cycloheximide protein synthesis inhibition readout, counter-screen; cell reporter, cycloheximide protein synthesis inhibition counterscreen; max response, %; actives 12% (n = 300,000); AID 2314; in the data active = max response mostly above about 13%, no sharp cut-off; inactive = mostly below about 14%; note: read at 38.3 µM for the half of the compounds with a filed dose; 0% is about no effect
# Pf growth 96h: P. falciparum growth inhibition at 96 hours. P. falciparum luciferase reporter growth, 96 h. Potency, µM (top dose mostly 28.7 µM), for the others: at the highest dose activity change, negative = inhibition, actives largely listed as inhibitors. actives 6.9% (n = 320,000). AID 504834; note: potency is the fitted concentration of half-maximal effect; % is set by controls: 0 for no effect and ±100 for the full control effect
#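 Readout is luminescence from an integrated firefly luciferase in P. falciparum. Red cells, 2% hematocrit and 0.05% parasitemia final, were cultured with compound through two parasite generations (96 hours) at 37 C, 5% CO2.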
# Shiga toxin inh: blocks Shiga toxin action in Vero cells | actives 9.2% (n = 290,000) | Vero cells, Shiga toxin protein synthesis inhibition reporter | inhibition, % at 38.7 µM | AID 2315; in the data active = inhibition mostly above about 28%, no sharp cut-off; inactive = mostly below about 43%; note: 0% is about no effect
# * = called active by the depositor; i = inactive; u = inconclusive; x = no result given; [ ] = another dose, or the depositor's remark. Most compounds without a hit are left out; they make up all but 21% or so of the library. Unless noted, calls come from the whole dose curve; as a rule, active = well fitted inhibition curve with a large enough effect; inconclusive = small, poorly fitted or top-dose-only effect, or another doubt; inactive = no such curve, though single readings can be large or run the other way.
SMILES,Pf growth 48h,NS1 inh,CHX counter,Pf growth 96h,Shiga toxin inh
CN(CC(=O)Nc1cccc(F)c1)C(=O)c1ccc(N2CCCC2)c([N+](=O)[O-])c1,5.2%,x,x,16.5%,x
O=C(Nc1ccc2ccccc2c1)c1ccccc1O,-18.1%,-40.4%,23.5*,u,36.1*
CSc1cccc(NC(=O)CN(C)S(=O)(=O)c2ccccc2)c1,20.2%,-5.1%,17.9*,u,18.2
CC(NCc1cccnc1)c1ccccc1 (stereo not given),14.4%,8.4%,-1.1,u,-6.1
CC(C)NS(=O)(=O)c1ccc(NC(=S)NC(=O)c2cccc([N+](=O)[O-])c2)cc1,19.4%,5.2%,-2.2,13.1µM*,6.5
OC(COC1CCCCC1)CN1CCCCC1 (stereo not given),14.5%,11.5%,-7.4,u,17.8
O=C(Nc1ccn(Cc2ccccc2)n1)c1ccc(F)cc1,89.8%,-10.1%,45.0*,3.1%,85.0*
CCOc1ccc(N(CC(=O)NC(C(C)C)C(C)C)S(=O)(=O)c2ccc(OC)c(OC)c2)cc1,u,-3.5%,-2.7,-4.1%,15.6
CCCCN(C)C(=O)Cn1cnc2sc(C)c(S(=O)(=O)N3CCN(c4ccccc4OC)CC3)c2c1=O,11.7µM*,-1.8%,-6.3,3.0%,-2.6
O=C(CNC(=O)c1ccco1)Nc1ccc2c(c1)OCCO2,126.4%,x,x,213.0%,x
CNC(=O)Nc1ccccc1C(=O)Nc1ccccc1,6.2%,-3.2%,-1.4,48.1%,-3.9
O=C(COc1ccccc1)Nc1ccc(CSc2ccccc2)cc1,33.2%,5.4%,9.8,0.0%,-5.1
CCCCn1c(=O)n(CC(=O)Nc2ccc(OC)c(Cl)c2)c(=O)c2c1nc(CO)n2CCC,10.4µM*,-18.9%,6.6,x,-12.1
CC(SCC(=O)NC(C)C1CC2CCC1C2)C(=O)O (stereo not given),7.4%,6.3%,-0.5,11.4%,-11.3
NC(=O)c1cc(S(=O)(=O)N2CCCC2)ccc1OCCOc1ccccc1F,u,x,x,4.5%,x
COc1ccc(Cc2nc3ccc(C(=O)NC4CCOC4)cc3o2)cc1 (stereo not given),-4.8%,-9.6%,8.7,u,20.0
COc1ccc(/C=C/C(=O)N2CCN(c3ccccn3)CC2)cc1,8.0%,-20.9%,24.5*,-11.9%,29.8*
Cc1ccc(NC(CC(=O)c2ccccc2)C(=O)O)cc1Cl (stereo not given),391.9%,-7.2%,40.7*,i,71.3*
COc1cccc(C(=O)Nc2ccc(NC(C)=O)cn2)c1,305.6%,-2.1%,30.5*,x,64.9*
C=CCc1cccc2cc(C(=O)N(CC)CC)c(=O)oc12,41.1%,u,-1.4,24.9%,13.8
CS/C(N)=N/C(=S)Nc1cccc(Cl)c1,70.7%,-30.9%,36.1*,0.0%,94.5*
[O-]/[N+](=C\c1ccccc1)c1ccc(Br)cc1,-10.2%,x,x,189.8%,x
CCCN(CCC)C(=O)C1CCCN1S(=O)(=O)c1cccc2nsnc12 (stereo not given),4.9%,2.0%,-0.2,u,-9.6
C=CCNC(=O)CSc1n[nH]c(-c2cc(Cl)ccc2OC)n1,-15.3%,x,-2.6,-2.0%,-9.9
COc1ccccc1OC(=O)CN1C(=O)c2ccccc2C1=O,3.5%,-20.9%,12.2,9.9%,-2.1
SMILES,Pf growth 48h,NS1 inh,CHX counter,Pf growth 96h,Shiga toxin inh
NC(=O)COC(=O)c1c2c(nc3ccccc13)CCCC2,4.7%,x,-1.6,-20.3%,-8.0
O=C(NCC(=O)N1CCN(c2ccccc2)CC1)c1ccccc1,62.8%,3.2%,10.7*,38.4%,53.4*
O=C(CCn1cnnn1)NC1CCCN(Cc2ccccc2F)C1 (stereo not given),10.0%,-0.5%,-3.0,13.1µM*,-12.6
O=C(NC1CC2CCCC(C1)N2C(=O)Nc1ccc(F)cc1)c1ccccc1 (stereo not given),-17.8%,-12.2%,-3.1,-4.9%,-4.4
COc1ccc2nc(NC(=O)c3ccccc3[N+](=O)[O-])sc2c1,13.1%,5.0%,39.7*,-23.6%,71.1*
Cn1c(/C=C/c2ccccc2)nc2ccccc21,82.3%,-49.4%,11.1,48.2%,-13.1
COc1ccc(CNC(=O)CN2C(=O)NC3(CCCCCC3)C2=O)cc1OC,0.0%,x,1.1,-0.1%,-16.2
O=C(OCc1csc(-c2ccccc2)n1)c1cccs1,x,-76.3%,33.7*,x,49.0*
CCNC(=O)O/N=C(\C)c1sc(-c2ccc(Cl)cc2)nc1C,180.4%,-62.8%,52.1*,244.5%,114.2*
CCCCNC(=O)C1CC(c2c(Cl)cccc2Cl)=NO1 (stereo not given),-25.0%,-20.3%,-3.9,u,-9.7
Cc1ccc(S(=O)(=O)CCC(=O)OCC(=O)N2c3ccccc3NC(=O)C2(C)C)cc1,1.5%,x,x,31.6%,x
COc1cc2c(cc1OC)CN(c1nc(-c3cccnc3)nc3ccccc13)CC2,u,4.4%,-2.2,11.7µM*,14.3
Nc1ccc(C(=O)N/N=C2\CCCc3c2[nH]c2ccccc32)cc1,u,10.9%,24.9*,u,25.5
COc1ccc(/C=N/NC(=O)NC23CC4CC(CC(C4)C2)C3)c(OC)c1,8.28µM*,-5.0%,-4.9,u,-5.7
O=C(NC1CCCCCC1)C1c2ccccc2C(=O)N1Cc1cccs1 (stereo not given),-35.1%,-11.2%,-1.1,28.8%,-10.6
S=C(Nc1ccccc1)c1ccccn1,51.9%,-4.5%,46.9*,u,79.6*
COc1ccc(C(=O)N2CC3(CC(c4cccc(NC(=O)COc5ccc(Cl)cc5)c4)=NO3)C[C@@H]2C(N)=O)cc1 (stereo not given in full),10.4µM*,-31.4%,7.6,11.7µM*,25.7
O=[N+]([O-])c1ccc(C2CN=C(Nc3ccccc3)S2)cc1 (stereo not given),58.7%,x,56.6*,0.0%,77.3*
CCOc1ccc(NC(=O)c2ccccc2O)cc1,0.0%,-50.4%,12.1*,u,11.2
C=CCN1C(=O)c2ccccc2NC1c1cc(Br)cs1 (stereo not given),10.4µM*,4.2%,-4.2,u,-7.6
O=C(NC12CC3CC(CC(C3)C1)C2)c1ccc(COc2ccc(Cl)cc2[N+](=O)[O-])o1,u,-14.8%,-0.9,u,1.7
O=C(/C=C1\C(=O)Nc2ccccc21)/C=C1\C(=O)Nc2ccccc21,60.8%,0.2%,14.9*,u,48.3
CC1=Cc2ccccc2C(C#N)N1C(=O)c1ccccc1 (stereo not given),-3.3%,5.0%,6.9,3.6%,46.6
O=C(OCCN1C(=O)c2cccc3c(N4CCOCC4)ccc(c23)C1=O)c1ccc(Cl)cc1,u,9.6%,-2.0,11.7µM*,-7.7
COc1cc(C(=O)N=C2SC3CS(=O)(=O)CC3N2c2ccccc2)cc(OC)c1OC (stereo not given),18.4%,-12.7%,-1.7,34.0%,-5.1
O=C(O)c1ccccc1-c1ccccc1C(=O)NCc1ccccc1F,-8.5%,-3.4%,-2.0,-0.8%,x
CCCCCCCCCCCCCCCC[n+]1ccc(C(N)=O)cc1,u,-6.1%,-1.9,10.8%,-17.7
O=c1c2ccc(Cl)cc2nc(-c2cccc(C(F)(F)F)c2)n1O,u,-205.2%,7.9,10.4µM*,-2.9
Nc1cc(C(=O)OCC(=O)NCc2ccco2)ccc1Cl,26.2%,-5.9%,5.6,19.9%,14.6

# Source: PubChem (National Center for Advancing Translational Sciences (NCATS))
